Source: PubChem BioAssay (EPA / NIEHS)
“And” between values parts separate entries of the source, which are not always exact repeats. Identical values can stand only once. Inconclusive results are not listed. Some structures have more than one record in an assay (separate samples or runs), and their calls can disagree. The source made the active and inactive calls. How the source made its calls, unless noted: active means hit-call score of the fitted dose curve at least 0.9, where 1 is the maximum; inconclusive means response in the unintended direction; inactive means score below 0.9.

Key:
[1] = tested on: guinea pig Dopamine Transporter (DAT), gene 100714898; assay: NVS_TR_gDAT: NovaScreen (NVS) Transporter Assay for guinea pig Dopamine Transporter (DAT) (AID 2283369);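 further: active compounds lower bound radioligand signal relative to DMSO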
In short: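 Radioligand displacement on membranes from guinea pig striatum, 2 h exposure, bound label counted by filtration and scintillation. Tested at 25 uM in duplicate, then actives in concentration series to 50 uM; DMSO as negative control.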

[2] = target: human Dopamine Transporter (DAT), SLC6A3 (gene 6531) (UniProt Q01959); assay: NVS_TR_hDAT: NovaScreen (NVS) Transporter Assay for human Dopamine Transporter (DAT) (AID 2283374);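 further: activity means loss of bound radioligand signal relative to DMSO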
Chain of human Dopamine Transporter (DAT), SLC6A3 (gene 6531) (Q01959 whole entry, looked up): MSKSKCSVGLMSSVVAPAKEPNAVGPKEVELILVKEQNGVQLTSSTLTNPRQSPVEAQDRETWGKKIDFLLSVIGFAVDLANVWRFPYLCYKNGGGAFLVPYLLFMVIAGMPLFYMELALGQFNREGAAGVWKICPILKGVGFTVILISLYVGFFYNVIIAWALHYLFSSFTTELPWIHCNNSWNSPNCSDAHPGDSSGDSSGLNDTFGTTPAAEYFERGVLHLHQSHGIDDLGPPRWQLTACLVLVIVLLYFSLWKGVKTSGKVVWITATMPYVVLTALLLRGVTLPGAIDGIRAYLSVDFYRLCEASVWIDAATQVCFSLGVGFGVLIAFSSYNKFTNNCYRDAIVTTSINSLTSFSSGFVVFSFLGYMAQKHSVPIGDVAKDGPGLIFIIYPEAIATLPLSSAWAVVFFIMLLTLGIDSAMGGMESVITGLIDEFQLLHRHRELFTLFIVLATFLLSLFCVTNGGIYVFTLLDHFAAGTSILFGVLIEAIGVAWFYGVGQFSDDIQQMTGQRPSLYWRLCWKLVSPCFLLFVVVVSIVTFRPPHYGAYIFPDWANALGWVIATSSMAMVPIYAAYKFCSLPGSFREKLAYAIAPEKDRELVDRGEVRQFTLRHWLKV
In short: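 hDAT membranes + tritiated/iodinated radioligand, competitive displacement; 1 h; filter scintillation readout. Single conc 25 uM (duplicate), then conc-response for actives. DMSO = negative control.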

[3] = target: Estrogen receptor (Homo sapiens) (UniProt P03372); assay: OT_ERa_GFPERaERE_0480: Odyssey Thera (OT) 8-hour HeLa Transcription Induction Assay for Estrogen Receptor (AID 2283381; active means hit-call score of the fitted dose curve at least 0.9, where 1 is the maximum; inactive means score below 0.9)
Chain of Estrogen receptor (Homo sapiens) (P03372 whole entry, looked up): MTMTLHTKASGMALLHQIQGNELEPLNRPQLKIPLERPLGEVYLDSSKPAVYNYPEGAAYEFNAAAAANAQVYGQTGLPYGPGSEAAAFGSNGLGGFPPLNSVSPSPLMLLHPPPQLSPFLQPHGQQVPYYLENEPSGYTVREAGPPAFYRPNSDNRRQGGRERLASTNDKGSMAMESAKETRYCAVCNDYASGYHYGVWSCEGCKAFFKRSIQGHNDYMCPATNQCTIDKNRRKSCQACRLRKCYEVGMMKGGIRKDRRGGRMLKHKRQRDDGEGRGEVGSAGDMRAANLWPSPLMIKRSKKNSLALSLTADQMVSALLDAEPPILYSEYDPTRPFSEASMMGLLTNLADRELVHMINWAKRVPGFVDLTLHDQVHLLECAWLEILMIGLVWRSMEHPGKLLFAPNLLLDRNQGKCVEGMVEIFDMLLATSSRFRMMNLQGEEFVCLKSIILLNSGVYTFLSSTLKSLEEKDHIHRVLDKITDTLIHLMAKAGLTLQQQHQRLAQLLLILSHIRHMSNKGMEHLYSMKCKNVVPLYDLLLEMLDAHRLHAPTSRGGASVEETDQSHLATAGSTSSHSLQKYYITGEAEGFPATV
In short: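 An 8 h HeLa transcription-induction format with a GFP reporter under ERE control, read by fluorescence microscopy; single endpoint fitted positively with DMSO as baseline.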

[4] = target: Retinoic acid receptor RXR-alpha (Homo sapiens) (UniProt P19793); assay: OT_NURR1_NURR1RXRa_0480: Odyssey Thera (OT) 8-hour HEK293T Protein Complementation Assay for Nurr1/retinoid X receptor (RXR) (AID 2283385)
Chain of Retinoic acid receptor RXR-alpha (Homo sapiens) (P19793 whole entry, looked up, the tested form may be a part): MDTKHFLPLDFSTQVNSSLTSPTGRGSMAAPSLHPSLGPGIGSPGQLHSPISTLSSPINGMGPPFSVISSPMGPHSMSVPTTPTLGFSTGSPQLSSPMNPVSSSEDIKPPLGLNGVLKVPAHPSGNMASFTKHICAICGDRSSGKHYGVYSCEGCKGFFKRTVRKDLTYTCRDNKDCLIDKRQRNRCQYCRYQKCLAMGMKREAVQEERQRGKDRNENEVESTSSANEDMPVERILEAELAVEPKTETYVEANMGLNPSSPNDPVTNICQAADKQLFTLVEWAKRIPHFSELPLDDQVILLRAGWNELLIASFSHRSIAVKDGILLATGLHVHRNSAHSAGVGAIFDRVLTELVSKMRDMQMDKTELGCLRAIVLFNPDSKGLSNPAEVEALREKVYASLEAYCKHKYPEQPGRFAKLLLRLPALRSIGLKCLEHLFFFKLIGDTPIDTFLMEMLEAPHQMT
In short: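 Gain in fluorescent complementation signal over DMSO, measured 8 hours after chemical dosing of human kidney HEK293T cells, indicated enhanced Nurr1–RXRα association.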

[5] = target: Peroxisome proliferator-activated receptor gamma (Homo sapiens) (UniProt P37231); assay: OT_PPARg_PPARgSRC1_0480: Odyssey Thera (OT) 8-hour Protein-Complementation Assay for Peroxisome Proliferator-activated Receptor Gamma / SRC-1 Co-activator (AID 2283387);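 further: nuclear to cytoplasmic split Venus YFP fluorescence ratio reporting PPARg SRC-1 interaction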
Chain of Peroxisome proliferator-activated receptor gamma (Homo sapiens) (P37231 whole entry, looked up, the tested form may be a part): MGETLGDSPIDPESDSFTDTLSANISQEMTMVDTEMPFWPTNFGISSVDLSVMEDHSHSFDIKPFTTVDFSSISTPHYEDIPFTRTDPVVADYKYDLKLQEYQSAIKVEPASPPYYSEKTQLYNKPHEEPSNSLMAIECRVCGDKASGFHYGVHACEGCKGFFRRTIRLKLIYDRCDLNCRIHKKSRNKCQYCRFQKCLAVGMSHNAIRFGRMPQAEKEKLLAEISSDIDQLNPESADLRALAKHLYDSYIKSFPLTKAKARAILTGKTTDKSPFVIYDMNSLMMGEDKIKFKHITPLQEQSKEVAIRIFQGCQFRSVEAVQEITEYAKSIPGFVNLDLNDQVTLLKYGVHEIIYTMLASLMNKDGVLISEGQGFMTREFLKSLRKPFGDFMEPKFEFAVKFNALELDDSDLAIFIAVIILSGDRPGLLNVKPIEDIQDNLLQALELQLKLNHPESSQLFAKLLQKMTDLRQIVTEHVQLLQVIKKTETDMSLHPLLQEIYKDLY
In short: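 Split-YFP (IFP1/IFP2) PPARg/SRC-1 reporter, HEK293T, 37 °C, 5% CO2; 8 h compound; formaldehyde fix + Draq5; high-content imaging, N/C ratio, ≥350 cells/image, positive direction vs DMSO.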

[6] = target: Peroxisome proliferator-activated receptor gamma (Homo sapiens) (UniProt P37231); assay: OT_PPARg_PPARgSRC1_1440: Odyssey Thera (OT) 24-hour Protein-Complementation Assay for Peroxisome Proliferator-activated Receptor Gamma/ SRC-1 Co-activator (AID 2283388);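 further: nuclear to cytoplasmic ratio of reconstituted Venus YFP fluorescence in fixed imaged cells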
In short: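 Readout is the 488 nm N/C fluorescence ratio from fixed, Draq5-stained HEK293T cells after 24 h compound exposure. Cells carried transiently transfected PPARg and SRC-1 fused to Venus fragments, transfected 48 h before treatment.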

[7] = CEETOX_H295R_11DCORT: CeeTox H295R High-throughput Steroidogenesis Assay for 11-Deoxycortisol (11DCORT) (AID 2283432; active means hit-call score of the fitted dose curve at least 0.9, where 1 is the maximum; inactive means score below 0.9;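 on AC50: human adrenal H295R cells prestimulated with 10 µM forskolin for 48 h; 11-deoxycortisol secreted into the medium measured by LC-MS/MS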); details: actives raise or lower the signal
In short: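 Steroidogenesis in human H295R cells: 48 h chemical exposure after forskolin priming, 11-deoxycortisol measured by LC-MS/MS.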

[8] = CEETOX_H295R_OHPREG: CeeTox H295R High-throughput Steroidogenesis Assay for OH-Pregnenolone (OHPREG) (AID 2283434; active means hit-call score of the fitted dose curve at least 0.9, where 1 is the maximum; inactive means score below 0.9); details: actives raise or lower the signal
In short: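 H295R, 10 uM forskolin pre-stim 48 h; test chemical 48 h, 0.1% DMSO final. MTBE extraction, reverse-phase C18 HPLC-ESI+ MS/MS of medium. Gain/loss vs DMSO; viability by MTT in same wells.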

[9] = target: mouse Estrogen Receptor alpha (Era), Esr1 (gene 13982) (UniProt P19785); assay: NVS_NR_mERa: NovaScreen (NVS) Nuclear Receptor Binding Assay for mouse Estrogen Receptor alpha (Era) (AID 2283378);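 further: hit means loss of bound radioligand signal relative to DMSO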
Chain of mouse Estrogen Receptor alpha (Era), Esr1 (gene 13982) (P19785 whole entry, looked up): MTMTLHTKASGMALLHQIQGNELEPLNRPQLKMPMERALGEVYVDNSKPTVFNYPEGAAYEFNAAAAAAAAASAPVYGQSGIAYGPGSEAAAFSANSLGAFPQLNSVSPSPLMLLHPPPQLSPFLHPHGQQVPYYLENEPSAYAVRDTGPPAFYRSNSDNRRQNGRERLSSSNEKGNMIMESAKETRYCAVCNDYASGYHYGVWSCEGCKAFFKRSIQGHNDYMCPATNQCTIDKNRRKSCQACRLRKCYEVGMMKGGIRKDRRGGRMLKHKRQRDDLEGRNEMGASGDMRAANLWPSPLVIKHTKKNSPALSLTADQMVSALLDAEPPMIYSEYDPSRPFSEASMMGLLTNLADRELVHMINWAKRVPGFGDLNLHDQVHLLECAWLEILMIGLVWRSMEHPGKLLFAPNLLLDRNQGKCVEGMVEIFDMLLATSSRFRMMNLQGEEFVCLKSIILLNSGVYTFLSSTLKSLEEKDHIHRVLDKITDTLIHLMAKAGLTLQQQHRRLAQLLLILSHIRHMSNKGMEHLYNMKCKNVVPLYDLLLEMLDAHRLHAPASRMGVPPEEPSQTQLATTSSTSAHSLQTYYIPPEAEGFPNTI
In short: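 Filter radiodetection of radioligand displacement from extracted receptor protein, measured 18 h post-dose. Single 25 uM concentration in duplicate initially, with concentration-series follow-up. Binding loss fitted relative to DMSO.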

[10] = target: Agonist Androgen Response Element (ARE), AR (gene 367) (UniProt P10275); assay: OT_AR_ARELUC_AG_1440: Odyssey Thera (OT) 24-hour CHO-K1 Luciferase Assay for Agonist Androgen Response Element (ARE) (AID 2283379)
In short: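 Gain-of-signal reporter endpoint: cells (CHO-K1, hamster) are treated 24 h, luciferin/ATP reagent added, and luminescence compared with DMSO baseline.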

[11] = target: Estrogen receptor beta (Homo sapiens) (UniProt Q92731); assay: OT_ER_ERbERb_1440: Odyssey Thera (OT) 24-hour HEK293T Protein-Complementation Assay for Estrogen Receptor-beta/-beta Homodimer (AID 2283380);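 further: scored as signal increase over DMSO baseline for both agonists and antagonists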
Chain of Estrogen receptor beta (Homo sapiens) (Q92731 whole entry, looked up, the tested form may be a part): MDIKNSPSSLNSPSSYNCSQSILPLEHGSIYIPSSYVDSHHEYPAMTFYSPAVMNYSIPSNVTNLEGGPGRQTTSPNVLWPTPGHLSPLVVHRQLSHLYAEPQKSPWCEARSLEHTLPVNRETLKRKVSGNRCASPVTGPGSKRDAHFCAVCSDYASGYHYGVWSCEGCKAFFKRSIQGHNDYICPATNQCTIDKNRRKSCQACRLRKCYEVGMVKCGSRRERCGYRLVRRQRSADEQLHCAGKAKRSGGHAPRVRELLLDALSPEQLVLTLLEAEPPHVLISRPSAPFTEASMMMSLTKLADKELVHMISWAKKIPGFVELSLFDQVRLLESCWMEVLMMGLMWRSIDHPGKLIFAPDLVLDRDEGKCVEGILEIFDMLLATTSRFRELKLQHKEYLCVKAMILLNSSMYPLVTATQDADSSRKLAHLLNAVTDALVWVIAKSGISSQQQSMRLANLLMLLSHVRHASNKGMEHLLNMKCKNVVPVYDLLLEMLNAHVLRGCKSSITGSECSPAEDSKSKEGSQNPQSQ
In short: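 HEK293T cells stably expressing ER beta LBD (aa 310-547) homodimer fragment-complementation reporter, dosed 24 h. Cells formaldehyde-fixed, Draq5-stained; gain in nuclear (agonist) or nuclear plus cytoplasmic (antagonist) fluorescence versus DMSO read by laser scanning cytometry.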

[12] = tested on: rat Norepinephrine Transporter (NET), gene 83511; assay: NVS_TR_rNET: NovaScreen (NVS) Transporter Assay for rat Norepinephrine Transporter (NET) (AID 2283373)
In short: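 Competitive radioligand displacement at the rat NET using forebrain membrane preparations, 1 h incubation, filter-based scintillation readout. Primary testing in duplicate at a single 25 uM concentration; confirmed actives retested across concentrations.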

[13] = target: Norway rat Vesicular Monoamine Transporter (VMAT2), neurotransmitter transporter, Slc18a2 (gene 25549) (UniProt Q01827); assay: NVS_TR_rVMAT2: NovaScreen (NVS) Transporter Assay for Norway rat Vesicular Monoamine Transporter (VMAT2), neurotransmitter transporter (AID 2283376);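 further: actives lower the bound radioligand signal below the DMSO level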
Chain of Norway rat Vesicular Monoamine Transporter (VMAT2), neurotransmitter transporter, Slc18a2 (gene 25549) (Q01827 whole entry, looked up): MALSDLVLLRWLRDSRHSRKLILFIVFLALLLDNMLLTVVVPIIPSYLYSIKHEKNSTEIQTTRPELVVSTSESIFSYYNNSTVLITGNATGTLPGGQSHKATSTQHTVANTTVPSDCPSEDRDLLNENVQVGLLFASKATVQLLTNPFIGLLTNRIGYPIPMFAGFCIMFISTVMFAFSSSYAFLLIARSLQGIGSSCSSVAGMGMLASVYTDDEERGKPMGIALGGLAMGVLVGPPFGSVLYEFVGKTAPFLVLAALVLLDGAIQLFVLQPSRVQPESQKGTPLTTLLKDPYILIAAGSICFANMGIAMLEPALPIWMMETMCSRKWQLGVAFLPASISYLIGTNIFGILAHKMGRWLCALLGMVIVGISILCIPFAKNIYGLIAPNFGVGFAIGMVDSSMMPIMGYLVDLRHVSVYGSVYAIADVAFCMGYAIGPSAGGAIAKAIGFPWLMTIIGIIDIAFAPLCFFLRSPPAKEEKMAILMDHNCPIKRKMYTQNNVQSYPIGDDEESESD
In short: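 Filter-based scintillation counting of radioligand bound to rat forebrain-derived VMAT2 protein, cell-free, 1 h post-dose. Signal loss relative to DMSO control scored; single-concentration duplicate screen (25 uM) followed by concentration-response testing of actives.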

[14] = target: human Norepinephrine Transporter (NET), SLC6A2 (gene 6530) (UniProt P23975); assay: NVS_TR_hNET: NovaScreen (NVS) Transporter Assay for human Norepinephrine Transporter (NET) (AID 2283377);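 further: cell-free membrane protein extracted from CHO cells expressing human NET; displacement of radioligand from human NET seen as loss of scintillation signal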
Chain of human Norepinephrine Transporter (NET), SLC6A2 (gene 6530) (P23975 whole entry, looked up): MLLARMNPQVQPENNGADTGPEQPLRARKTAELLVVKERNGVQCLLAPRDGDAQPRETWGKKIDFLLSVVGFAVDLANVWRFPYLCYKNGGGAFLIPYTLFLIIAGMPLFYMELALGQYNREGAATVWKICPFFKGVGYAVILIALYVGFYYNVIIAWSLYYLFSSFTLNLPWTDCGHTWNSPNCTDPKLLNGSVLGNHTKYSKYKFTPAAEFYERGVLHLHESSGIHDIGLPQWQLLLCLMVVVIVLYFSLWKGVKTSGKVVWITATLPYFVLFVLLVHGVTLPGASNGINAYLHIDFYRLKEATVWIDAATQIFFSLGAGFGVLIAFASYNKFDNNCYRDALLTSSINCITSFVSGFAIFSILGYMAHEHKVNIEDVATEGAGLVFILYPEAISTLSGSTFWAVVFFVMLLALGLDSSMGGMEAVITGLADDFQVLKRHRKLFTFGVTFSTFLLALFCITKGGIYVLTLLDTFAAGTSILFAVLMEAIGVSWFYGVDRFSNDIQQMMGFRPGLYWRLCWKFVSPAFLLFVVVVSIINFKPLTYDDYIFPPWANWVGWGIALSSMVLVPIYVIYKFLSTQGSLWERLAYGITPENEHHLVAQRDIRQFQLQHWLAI
In short: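 CHO cell extracts expressing the transporter; tritiated or iodinated tracer displaced competitively; filtration plus scintillation readout at 1 h. Single-point duplicates at 25 uM, concentration series for follow-up; activity = signal drop relative to DMSO.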

[15] = target: Estrogen receptor (Homo sapiens) (UniProt P03372); assay: OT_ERa_GFPERaERE_0120: Odyssey Thera (OT) 2-hour HeLa Transcription Induction Assay for Estrogen Receptor (AID 2283382)
In short: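 Two-hour compound treatment of HeLa cells preceded microscopy imaging of an inducible fluorescent reporter. Image-based quantification gave one endpoint, analysed for signal increase relative to DMSO controls.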

[16] = target: Retinoic acid receptor RXR-alpha (Homo sapiens) (UniProt P19793); assay: OT_NURR1_NURR1RXRa_1440: Odyssey Thera (OT) 24-hour HEK293T Protein Complementation Assay for Nurr1/retinoid X receptor (RXR) (AID 2283386)
In short: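 Cell-based binding reporter: HEK293T cells, 24 h exposure, fluorescence-detected fragment complementation, DMSO as baseline.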

[17] = target: Bile acid receptor (Homo sapiens) (UniProt Q96RI1); assay: OT_FXR_FXRSRC1_1440: Odyssey Thera (OT) 24-hour HEK293T Protein-Complementation Assay for Farnesoid X receptor/SRC-1 Co-activator (AID 2283384)
Chain of Bile acid receptor (Homo sapiens) (Q96RI1 whole entry, looked up): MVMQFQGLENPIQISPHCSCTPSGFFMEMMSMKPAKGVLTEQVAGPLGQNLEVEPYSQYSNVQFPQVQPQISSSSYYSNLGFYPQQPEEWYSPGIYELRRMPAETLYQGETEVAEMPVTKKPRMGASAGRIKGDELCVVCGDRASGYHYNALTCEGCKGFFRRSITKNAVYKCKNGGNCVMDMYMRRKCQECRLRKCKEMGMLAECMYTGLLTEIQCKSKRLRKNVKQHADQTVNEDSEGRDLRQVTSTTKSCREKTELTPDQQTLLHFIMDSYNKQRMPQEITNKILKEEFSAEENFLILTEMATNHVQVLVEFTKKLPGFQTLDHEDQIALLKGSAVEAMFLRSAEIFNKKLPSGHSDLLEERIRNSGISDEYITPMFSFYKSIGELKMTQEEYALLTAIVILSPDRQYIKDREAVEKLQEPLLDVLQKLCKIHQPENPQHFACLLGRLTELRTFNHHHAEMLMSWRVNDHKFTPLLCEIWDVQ
In short: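 Single endpoint, analysed for increased fluorescence against DMSO controls. HEK293T cells carrying FXR and SRC-1 linked to complementary reporter halves were exposed to chemicals for 24 h before reading.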

[18] = target: Bile acid receptor (Homo sapiens) (UniProt Q96RI1); assay: OT_FXR_FXRSRC1_0480: Odyssey Thera (OT) 8-hour HEK293T Protein-Complementation Assay for Farnesoid X receptor/SRC-1 Co-activator (AID 2283383)
In short: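 Readings were taken 8 h after dosing HEK293T cells in a split-reporter complementation format pairing FXR with SRC-1. Increased fluorescence relative to DMSO-treated wells defined activity.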

CCCCC(C#N)(Cn1cncn1)c1ccc(Cl)cc1 (configuration not stated)
AC50 [1]: 15.4 µM (active)
AC50 [2]: 7.18 µM (active)
outcome [3]: inactive
outcome [4]: inactive
outcome [5]: inactive
outcome [6]: inactive
AC50 [7]: 51 µM (active)
AC50 [8]: 7.87 µM (active)

COP(=S)(OC)SCn1nnc2ccccc2c1=O
outcome [9]: inactive
outcome [10]: inactive
outcome [11]: inactive
outcome [3]: inactive
outcome [5]: inactive
outcome [6]: inactive
outcome [8]: inactive

Cc1cc(C)nc(Nc2ccccc2)n1
AC50 [1]: 22 µM (active)
AC50 [12]: 6.21 µM (active)
AC50 [2]: 25 µM (active)
outcome [13]: inactive
AC50 [14]: 4.72 µM (active)
outcome [3]: inactive
outcome [15]: inactive
outcome [16]: inactive
outcome [5]: inactive
outcome [6]: inactive

OC(c1ccc(Cl)cc1)(c1ccc(Cl)cc1)C(Cl)(Cl)Cl
outcome [1]: inactive
AC50 [2]: 8.54 µM (active)
outcome [9]: inactive
AC50 [11]: 12.3 µM (active)
outcome [3]: inactive
outcome [15]: inactive
outcome [5]: inactive
outcome [6]: inactive

Cc1nc(N(C)C)nc(OC(=O)N(C)C)c1C
outcome [11]: inactive
outcome [3]: inactive
outcome [17]: inactive
outcome [4]: inactive
outcome [16]: inactive
outcome [5]: inactive
outcome [6]: inactive
outcome [7]: inactive
outcome [8]: inactive

Cc1ccc(N=CN(C)C=Nc2ccc(C)cc2C)c(C)c1
outcome [11]: inactive
outcome [3]: inactive
outcome [15]: inactive
AC50 [4]: 50 µM (active)
AC50 [16]: 80.8 µM (active) and 31.9 µM (active)
outcome [5]: inactive
outcome [6]: inactive

COCC(=O)N(c1c(C)cccc1C)C(C)C(=O)OC (configuration not stated)
outcome [11]: inactive
outcome [3]: inactive
outcome [15]: inactive
outcome [18]: inactive
outcome [17]: inactive
outcome [4]: inactive
outcome [16]: inactive
outcome [5]: inactive
outcome [6]: inactive
outcome [8]: inactive

O=C(O)c1c(Cl)ccc2cc(Cl)cnc12
outcome [11]: inactive
outcome [3]: inactive
outcome [18]: inactive
outcome [17]: inactive
outcome [4]: inactive
outcome [16]: inactive
outcome [5]: inactive
outcome [6]: inactive

N#CN=C1SCCN1Cc1ccc(Cl)nc1
outcome [3]: inactive
outcome [15]: inactive
outcome [4]: inactive
outcome [5]: inactive
outcome [6]: inactive
outcome [7]: inactive
AC50 [8]: 50 µM (active)

CC(C)C1(C)N=C(c2ncccc2C(=O)O)NC1=O (configuration not stated)
outcome [3]: inactive
outcome [16]: inactive
outcome [5]: inactive
outcome [6]: inactive

CC(C)Oc1cccc(NC(=O)c2ccccc2C(F)(F)F)c1
outcome [11]: inactive
outcome [3]: inactive
outcome [4]: inactive
outcome [16]: inactive
outcome [5]: inactive
outcome [6]: inactive
AC50 [7]: 28.9 µM (active)
outcome [8]: inactive

CN=C=S
outcome [15]: inactive
outcome [18]: inactive
outcome [17]: inactive
outcome [4]: inactive
outcome [16]: inactive
outcome [5]: inactive
outcome [6]: inactive

N#Cc1c(Cl)cccc1Cl
outcome [11]: inactive
outcome [3]: inactive
outcome [4]: inactive
outcome [16]: inactive
outcome [5]: inactive
outcome [6]: inactive
outcome [7]: inactive
outcome [8]: inactive

CC(C)Nc1nc(Cl)nc(NC(C)C)n1
outcome [11]: inactive
outcome [3]: inactive
outcome [16]: inactive
outcome [5]: inactive
outcome [6]: inactive
outcome [8]: inactive

COc1cc(Cl)c(OC)cc1Cl
outcome [11]: inactive
outcome [3]: inactive
outcome [15]: inactive
outcome [4]: inactive
outcome [16]: inactive
outcome [5]: inactive
outcome [6]: inactive
outcome [7]: inactive
outcome [8]: inactive

CCNP(=S)(OC)O/C(C)=C/C(=O)OC(C)C (configuration not stated)
outcome [11]: inactive
outcome [3]: inactive
outcome [15]: inactive
outcome [4]: inactive
outcome [16]: inactive
outcome [5]: inactive
outcome [6]: inactive
AC50 [7]: 65.9 µM (active)
AC50 [8]: 61.8 µM (active)

COc1cc(OC)nc(NC(=O)NS(=O)(=O)c2ncccc2OCC(F)(F)F)n1
outcome [11]: inactive
outcome [3]: inactive
outcome [18]: inactive
outcome [17]: inactive
outcome [16]: inactive
outcome [5]: inactive
outcome [6]: inactive

CC(C)N1C(=O)N(c2ccccc2)CSC1=NC(C)(C)C
AC50 [11]: 27.7 µM (active)
outcome [3]: inactive
outcome [15]: inactive
AC50 [4]: 74.4 µM (active)
outcome [4]: inactive
AC50 [16]: 80.8 µM (active)
outcome [16]: inactive
outcome [5]: inactive
outcome [6]: inactive

Nc1c(Cl)c(Cl)nc(C(=O)O)c1Cl
outcome [11]: inactive
outcome [3]: inactive
outcome [4]: inactive
outcome [16]: inactive
outcome [5]: inactive
outcome [6]: inactive
